This note sets out measurements from PubChem BioAssay.

Assay [1] in a line: liver-stage malaria parasite load reduction – cell-based, known kinase inhibitor set, luminescence, hepatoma host viability (AID 624392).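 Further: infected cells incubated roughly two days before readout.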 Particulars: Plasmodium liver stage in hepatoma cells, luciferase luminescence, concentration not given here; liver cell % of control: measured here: host liver cell viability; parasite % of control: stronger effect = lower value.
The nature of assay [2]: altered dexamethasone sensitivity, NF-kB reporter, cell-based, luciferase, IL-1B stimulus (AID 624486).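 On percent of negative control (+Dex): 100% = mean signal of vehicle control wells on the plate.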 Particulars: IL-1B + dexamethasone, luminescence; percent of negative control (+Dex): actives lie on both sides, concentration not given here; z-score: measured here: IL-1B alone, no Dex.
Assay [3] is described as follows: C. elegans survival during P. aeruginosa infection – whole organism (AID 651566).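 Further: tested at 14 µM; sign flipped so higher z means a lower ratio.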 The settings on record: C. elegans killed by P. aeruginosa, survival ratio.
Assay [4] can be described thus: pro-inflammatory signaling induction in mouse macrophages – cell-based, murine, luminescence (AID 652131). Particulars: murine macrophage pro-inflammatory reporter, stronger effect = higher value.
Assay [5] deals with Cellular tumor antigen p53 (Homo sapiens) (UniProt P04637). The experiment in a line: GFP-p53 level modulators in HPV16+ cells – imaging, known kinase inhibitor set, EGFP/DsRed ratio (AID 1053116).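 Further: cells exposed to compounds for 24 h at 37 °C before reading.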 The settings on record: GFP-p53 stability, stronger effect = higher value; EGFP object count: measured here: GFP-p53 positive objects count.
Sequence of Cellular tumor antigen p53 (Homo sapiens) (P04637 whole entry, looked up): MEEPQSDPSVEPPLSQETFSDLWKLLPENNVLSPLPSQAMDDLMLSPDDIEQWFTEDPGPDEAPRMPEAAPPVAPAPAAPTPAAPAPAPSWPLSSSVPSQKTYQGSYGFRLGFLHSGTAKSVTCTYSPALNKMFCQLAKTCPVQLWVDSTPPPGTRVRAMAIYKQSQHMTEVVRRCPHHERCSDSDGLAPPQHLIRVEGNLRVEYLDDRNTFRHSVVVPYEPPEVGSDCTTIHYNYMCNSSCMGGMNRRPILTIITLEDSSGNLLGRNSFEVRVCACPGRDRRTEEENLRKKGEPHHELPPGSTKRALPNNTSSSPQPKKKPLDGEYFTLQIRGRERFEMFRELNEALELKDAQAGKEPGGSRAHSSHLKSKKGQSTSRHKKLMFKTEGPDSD
A short description of assay [6]: inducers of IRF3 signaling, differentiated THP-1 – cell-based, PMA-stimulated THP-1, luminescence (AID 1053176). The settings on record: PMA-differentiated THP-1, IRF3 reporter luminescence; stronger effect = higher value.
Assay [7] in a line: MELAS cybrid and Rieske KO viability enhancers – cell-based, MELAS cybrids, Rieske KO mouse fibroblasts, CellTiter-Glo, primary screen (AID 1508586;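 active means mean z-score across replicates of 1.96 or higher in either the MELAS or the Rieske mutant cell line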;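 further: z relative to plate mean and SD of compound and empty wells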). The settings on record: low glucose. On the technique in general: Cellular ATP, detected with luciferase, serves as a proxy for viable cell number.
[8] abbreviates: MELAS cybrid survival, CellTiter-Glo 48 h, stronger effect = higher value.
The mark [9] stands for this setting: Rieske KO mouse fibroblast survival, CellTiter-Glo 72 h.

Several values for one entry are separate records, joined by “and”; a condition that tells them apart may be missing. Equal values may be shown once. Activity calls are given as the source filed them. Unless noted, how the calls were made is not given here.

In turn, `COc1cc2c(cc1Nc1nc(Nc3ccsc3C(N)=O)c3cc[nH]c3n1)N(C(=O)CN(C)C)CCC2` displayed a liver cell % of control in assay [1] of 54.7%. The parasite % of control in assay [1] was 369% (inactive). Further, in assay [2], the percent of negative control (+Dex) was 95.5% (inactive). The z-score in assay [2] was -0.185; in assay [3], -0.225 (inactive); in assay [4] it was 2.59 (inactive); in assay [7] (setting [8]), 2.79 (active); in assay [7] (setting [9]) it was 10.1. Further, the EGFP object count in assay [5] is 1.5. Further, the EGFP/DsRed ratio in assay [5] is 0.0536 (inactive). Also, the fraction signal in assay [6] is -0.007 (inactive).

Regarding `Cn1c(-c2nonc2N)nc2cnccc21`, in assay [1], the liver cell % of control was 87.4%. In addition, the parasite % of control in assay [1] was 106% (inactive). Also, in assay [2], the percent of negative control (+Dex) is 70.5% (inactive). The z-score in assay [2] is -2.13; in assay [3], -0.36 (inactive); in assay [4] it was -0.113 (inactive); in assay [7] (setting [8]), -0.058 (inactive); in assay [7] (setting [9]), -0.308. Also, the EGFP object count in assay [5] was 4.5. In assay [5], the EGFP/DsRed ratio was 0.0787 (inactive). Besides, in assay [6], the fraction signal is -0.0065 (inactive).

Consider `COc1cc(/C=N/Nc2ncnc3c2cnn3C(C)C)ccc1O`, for which the liver cell % of control in assay [1] amounted to 128%. Further, the parasite % of control in assay [1] is 63.2% (inactive). In addition, the percent of negative control (+Dex) in assay [2] is 92.5% (inactive). For the same compound, the z-score in assay [2] was 0.145; in assay [3], -0.5 (inactive); in assay [4] it was -0.511 (inactive); in assay [7] (setting [8]) it was -1.18 (inactive); in assay [7] (setting [9]) it was 1.02. Moreover, in assay [5], the EGFP object count was determined as 6.5. The EGFP/DsRed ratio in assay [5] was 0.127 (inactive). Moreover, in assay [6], the fraction signal was -0.006 (inactive).

Turning to `COc1ccc(-c2coc3ncnc(N)c23)cc1`, the liver cell % of control in assay [1] was determined as 92.2%. In assay [1], the parasite % of control is 116% (inactive). Besides, the percent of negative control (+Dex) in assay [2] was 84% (inactive). For the same compound, the z-score in assay [2] was -0.765; in assay [3] it was 0.065 (inactive); in assay [4], -0.443 (inactive); in assay [7] (setting [8]) it was -0.507 (inactive); in assay [7] (setting [9]) it was -0.245. In assay [5], the EGFP object count was determined as 4. In assay [5], the EGFP/DsRed ratio is 0.227 (inactive). Besides, the fraction signal in assay [6] was 0.002 (inactive).

In assay [1], `CCn1c(-c2nonc2N)nc2c(C#CC(C)(C)O)nc(O[C@@H](CN)c3ccccc3)cc21` had a liver cell % of control of 49.4%. The parasite % of control in assay [1] is 14.1% (inactive). The percent of negative control (+Dex) in assay [2] was 132% (inactive). Further, the z-score in assay [2] is 3.44; in assay [3], 0.92 (inactive); in assay [4] it was 1 (inactive); in assay [7] (setting [8]), 1.1; in assay [7] (setting [9]) it was 4. In assay [5], the EGFP object count is 10.5. Further, in assay [5], the EGFP/DsRed ratio is 0.166 (inactive). In assay [6], the fraction signal was 0.0005 (inactive).

As to `NS(=O)(=O)c1ccc(N=Cc2c(O)[nH]c3ccc4ncsc4c23)cc1`, in assay [1], the liver cell % of control is 60.5% and 61.1%. For the same compound, the parasite % of control in assay [1] was 165% (inactive) and 378% (inactive). In addition, the percent of negative control (+Dex) in assay [2] is 112% (inactive) and 98.5% (inactive). The z-score was 0.655 and 0.01 in assay [2]; 0.515 (inactive) and 0.145 (inactive) in assay [3]; -1.62 (inactive) and -1.7 (inactive) in assay [4]; -0.336 (inactive) and 1.1 (inactive) in assay [7] (setting [8]); 0.0286 and -0.139 in assay [7] (setting [9]). Also, the EGFP object count in assay [5] is 2.5 and 4. In addition, the EGFP/DsRed ratio in assay [5] is 0.0629 (inactive) and 0.096 (inactive). The fraction signal in assay [6] was -0.009 (inactive) and 0.0005 (inactive).

For `CN1CCN(C(=O)c2ccc(NC(=O)Nc3ccc(N(C)c4ccnc(Nc5ccc(CS(C)(=O)=O)cc5)n4)cc3)cc2)CC1`, the liver cell % of control in assay [1] is 86.4%. In addition, in assay [1], the parasite % of control is 77.1% (inactive). Moreover, the percent of negative control (+Dex) in assay [2] was 85.5% (inactive). Besides, the z-score was -0.585 in assay [2]; 0.175 (inactive) in assay [3]; 4.5 (inactive) in assay [4]; 0.142 (inactive) in assay [7] (setting [8]); 0.134 in assay [7] (setting [9]). Also, in assay [5], the EGFP object count was 2. In assay [5], the EGFP/DsRed ratio is 0.13 (inactive). Further, the fraction signal in assay [6] was -0.0115 (inactive).

On to `COC1CCC2NC3C4NC5CCC(OC)CC5C4C4C(=O)NC(=O)C4C3C2C1` (centres undefined), for which the liver cell % of control in assay [1] came out at 93.4%. Moreover, the parasite % of control in assay [1] is 178% (inactive). Besides, the percent of negative control (+Dex) in assay [2] was 106% (inactive). Further, the z-score is 1.79 in assay [2]; 0.155 (inactive) in assay [3]; -0.67 (inactive) in assay [4]; -0.302 (inactive) in assay [7] (setting [8]); 0.67 in assay [7] (setting [9]). Also, in assay [5], the EGFP object count stood at 3. The EGFP/DsRed ratio in assay [5] was 0.0486 (inactive). In assay [6], the fraction signal was -0.005 (inactive).

On to `CN(C)CCNC(=O)Nc1ccc(N(C)c2ccnc(Nc3ccc(CS(C)(=O)=O)cc3)n2)cc1`, for which the liver cell % of control in assay [1] was found to be 111%. The parasite % of control in assay [1] is 94.7% (inactive). The percent of negative control (+Dex) in assay [2] was 101% (inactive). For the same compound, the z-score in assay [2] is -0.235; in assay [3] it was -0.12 (inactive); in assay [4], 3.19 (inactive); in assay [7] (setting [8]), -0.741 (inactive); in assay [7] (setting [9]), -0.109. In addition, the EGFP object count in assay [5] came out at 1. Further, the EGFP/DsRed ratio in assay [5] is 0.0718 (inactive). In addition, the fraction signal in assay [6] is 0.0045 (inactive).

Turning to `c1ccc(Cc2nc3ccc(Nc4ncnc5ccccc45)cc3[nH]2)cc1`, the liver cell % of control in assay [1] was 166%. For the same compound, the parasite % of control in assay [1] is 15.2% (inactive). In addition, in assay [2], the percent of negative control (+Dex) was 83% (inactive). The z-score in assay [2] is -0.365; in assay [3], 1.34 (inactive); in assay [4] it was 4.91 (inactive); in assay [7] (setting [8]) it was 0.254 (inactive); in assay [7] (setting [9]), -0.299. In addition, the EGFP object count in assay [5] was 5. In assay [5], the EGFP/DsRed ratio was 0.119 (inactive). Moreover, in assay [6], the fraction signal was -0.007 (inactive).

Take `NS(=O)(=O)c1ccc(-c2ccc3c(NC(=O)C4CC4)n[nH]c3c2)cc1`: the liver cell % of control in assay [1] is 109%. In addition, the parasite % of control in assay [1] was 143% (inactive). For the same compound, the percent of negative control (+Dex) in assay [2] was 98.5% (inactive). Also, the z-score in assay [2] is 0.755; in assay [3], -0.155 (inactive); in assay [4] it was 0.098 (inactive); in assay [7] (setting [8]), -0.641 (inactive); in assay [7] (setting [9]), -0.353. In assay [5], the EGFP object count was 4.5. In addition, the EGFP/DsRed ratio in assay [5] was 0.0343 (inactive). Further, the fraction signal in assay [6] is -0.0105 (inactive).

Regarding `O=C1NC(=O)C(c2ccc(Cl)cc2)=C1Nc1ccc(Cl)c(C(=O)O)c1`, in assay [1], the liver cell % of control amounted to 104%. In assay [1], the parasite % of control was 127% (inactive). Also, in assay [2], the percent of negative control (+Dex) is 92% (inactive). Also, the z-score in assay [2] was 0.785; in assay [3], 0.035 (inactive); in assay [4], 0.277 (inactive); in assay [7] (setting [8]), -0.525 (inactive); in assay [7] (setting [9]), -0.308. For the same compound, the EGFP object count in assay [5] amounted to 4. Moreover, the EGFP/DsRed ratio in assay [5] is 0.0822 (inactive). In addition, the fraction signal in assay [6] was -0.003 (inactive).

Compound `COc1cc(/C=N/Nc2ncnc3c2cnn3-c2ccccc2)ccc1O` had a liver cell % of control in assay [1] of 108%. Also, the parasite % of control in assay [1] was 61% (inactive). For the same compound, the percent of negative control (+Dex) in assay [2] is 92% (inactive). For the same compound, the z-score in assay [2] is 0.145; in assay [3] it was 0.145 (inactive); in assay [4] it was -0.075 (inactive); in assay [7] (setting [8]) it was 1.22 (inactive); in assay [7] (setting [9]), 0.165. The EGFP object count in assay [5] was found to be 4.5. For the same compound, in assay [5], the EGFP/DsRed ratio is 0.778 (inactive). Also, in assay [6], the fraction signal was -0.007 (inactive).

In assay [1], `CC1=C(C(=O)Nc2ccc3[nH]ncc3c2)C(c2ccc(Cl)c(Cl)c2)CC(=O)N1` (centres undefined) yielded a liver cell % of control of 100%. In addition, in assay [1], the parasite % of control was 160% (inactive). Also, the percent of negative control (+Dex) in assay [2] is 83.5% (inactive). For the same compound, the z-score in assay [2] is -1.08; in assay [3], -0.52 (inactive); in assay [4], -0.714 (inactive); in assay [7] (setting [8]), -0.00134 (inactive); in assay [7] (setting [9]), -0.0171. The EGFP object count in assay [5] was 2. The EGFP/DsRed ratio in assay [5] was 0.0149 (inactive). For the same compound, in assay [6], the fraction signal was -0.0025 (inactive).
